The values below come from ChEMBL document CHEMBL1157539, “Thousands of chemical starting points for antimalarial lead identification” (Nature, 2010).

Common to all, as to format: functional
The subject of assay [1] is Plasmodium falciparum. The experiment in a line: GSK_TCMDC: Inhibition of Plasmodium falciparum 3D7 in whole red blood cells, using parasite LDH activity as an index of growth. Test compounds present at 2uM.
Assay [2] deals with Plasmodium falciparum. The assay can be described thus: GSK_TCMDC: Inhibition of Plasmodium falciparum Dd2 in whole red blood cells, using parasite LDH activity as an index of growth. Test compounds present at 2uM.
The next assay relates to HepG2. The experiment in a line: GSK_TCMDC: Percent inhibition of human HepG2 cell line. Test compounds present at 10uM.

Structures are written as SMILES.

For `O=C(c1ccccc1F)N(Cc1ccc(Cl)cc1)c1ccccn1`, the figures for the Inhibition in the assay on Plasmodium falciparum [1], in the assay on Plasmodium falciparum [2] and in the assay on HepG2 were 84%, 58% and 0%, respectively.
Consider `COc1cccc(NC(=O)c2ccc(NCCCN3CC(C)CC(C)C3)c([N+](=O)[O-])c2)c1` (configuration not stated), for which the Inhibition with Plasmodium falciparum [1] was 100%; in the assay with Plasmodium falciparum [2], 68%; in the assay on HepG2, 14%.
The corresponding values for `O=C(/C=C/c1ccc(Cl)c(Cl)c1)NCCCCCN1CCC(NS(=O)(=O)c2cc(Cl)cc(Cl)c2)CC1` are 83%, 5% and 7%.
The corresponding values for `CCCCCC(C)N/C(=N/c1cccc(Cl)c1Cl)Nc1ccc(C#N)cc1O` (configuration not stated) are 100%, 98% and 28%.
Consider `CN(Cc1ccc(C#N)cc1)C1CCN(c2cc(NC(=O)c3cccc(F)c3)ccn2)CC1.O=C(O)C(F)(F)F`, for which the Inhibition with Plasmodium falciparum [1] amounted to 83%; with Plasmodium falciparum [2], 0%; in the assay on HepG2, 9%.
As to `O=C(Nc1ccc(N2CCCN(Cc3cccc(F)c3)CC2)cc1)c1ccc(F)cc1.O=C(O)C(F)(F)F`, the Inhibition in the assay with Plasmodium falciparum [1] was 96%; in the assay on Plasmodium falciparum [2], 95%; in the assay on HepG2, 0%.
The corresponding values for `O=C(Nc1ccc(Cl)cc1C(=O)Nc1ccncc1)c1ccc(Cl)cc1Cl` are 99%, 75% and 8%.
The corresponding values for `CC(C)c1cc2c(cc1O)C(Cc1ccccc1Cl)N(C)CC2.Cl` (configuration not stated) are 97%, 33% and 0%.
The corresponding values for `CCN(CCCN1CCCCC1)c1cc(C)nc(Nc2ccc(Cl)cc2C)n1.O=C(O)C(F)(F)F` are 95%, 46% and 44%.
`Cc1cccc2nc(-c3cccc(-c4ccc(CNCCCN5CCCC5=O)cc4)c3)[nH]c12.O=C(O)C(F)(F)F`: the Inhibition with Plasmodium falciparum [1] was found to be 100%; with Plasmodium falciparum [2], 38%; with HepG2, 5%.
The corresponding values for `CC(C)Oc1cc2c(cc1NS(=O)(=O)c1ccc(-c3ccc(Cl)cc3)cc1F)CCN(C)CC2.Cl` are 88%, 2% and 29%.
`COc1ccc2[nH]cc(C3CCN(CCCCNC(=O)c4ccc(NC(=O)c5ccc(Cl)cc5)cc4)CC3)c2c1`: the Inhibition with Plasmodium falciparum [1] came to 98%; with Plasmodium falciparum [2] it was 16%; in the assay with HepG2 it was 17%.
As to `c1ccc2c(CNc3ccnc(NCc4cccc5ccccc45)n3)cccc2c1`, the figures for the Inhibition with Plasmodium falciparum [1], in the assay on Plasmodium falciparum [2] and with HepG2 were 99%, 71% and 51%, respectively.
The corresponding values for `COc1ccc2c(OC)c(CNCCCCCCNCc3ccc4cc(OC)ccc4c3OC)ccc2c1.CS(=O)(=O)O` are 98%, 49% and 100%.
For the compound `CCCCCCc1cnc2nc(N)nc(N)c2c1C`, the figures for the Inhibition in the assay with Plasmodium falciparum [1], in the assay with Plasmodium falciparum [2] and in the assay with HepG2 were 93%, 20% and 67%, respectively.
With `CC(C)CC(=O)N1CCNC[C@@H]1C(=O)NCc1ccc(Cl)c(Cl)c1.O=C(O)C(F)(F)F`, the figures for the Inhibition with Plasmodium falciparum [1], in the assay with Plasmodium falciparum [2] and in the assay with HepG2 were 99%, 16% and 0%, respectively.
The corresponding values for `CCN(CC)CCN(CCN(CC)CC)c1ccc(-c2nc3cc(Cl)c(Cl)cc3[nH]2)cc1` are 100%, 97% and 9%.
The corresponding values for `Cc1cc(Nc2ccc(C)c(Cl)c2)n2ncnc2n1` are 98%, 91% and 6%.
The corresponding values for `O=C(Nc1ccccc1F)N(CCCn1ccnc1)Cc1csc(-c2ccc(CNCc3ccccc3)cc2)n1.O=C(O)C(F)(F)F` are 93%, 26% and 24%.
Take `O=C(NCCCCCN1CCC(c2c[nH]c3ccccc23)CC1)Nc1cccc(Br)c1`: the figures for the Inhibition with Plasmodium falciparum [1], in the assay on Plasmodium falciparum [2] and in the assay with HepG2 were 84%, 0% and 39%, respectively.
The corresponding values for `O=C(NCCN1CCC(c2ccncc2)CC1)c1cccc(Nc2nccc(Nc3ccc(Oc4ccccc4)cc3)n2)c1` are 100%, 91% and 60%.
The corresponding values for `Cl.O=C(/C=C/c1ccc(F)cc1)NC1CCC(CCN2CCc3ccccc3CC2)CC1` (configuration not stated) are 91%, 36% and 27%.
The corresponding values for `CN(C)CCCSc1ccccc1NC(=O)C=Cc1ccccc1` are 85%, 0% and 0%.
Turning to `CNC(=O)c1cnc(Nc2ccc(OCC(O)CN(C)C)cc2)nc1Nc1cccc([N+](=O)[O-])c1.O=C(O)C(F)(F)F` (configuration not stated), the Inhibition is listed as 100% in the assay on Plasmodium falciparum [1], 94% in the assay with Plasmodium falciparum [2] and 52% in the assay with HepG2.
The corresponding values for `OC(CNCc1ccccc1)c1cc(OCc2ccccc2)cc(OCc2ccccc2)c1` (configuration not stated) are 98%, 76% and 0%.
The corresponding values for `FC(F)(F)Oc1ccc(Nc2cc(-c3ccncc3)nc(-c3cccnc3)n2)cc1` are 94%, 52% and 24%.
The corresponding values for `CC(C)(CNCc1ccc(Cl)c(Cl)c1)c1nc(-c2ccc(Cl)c(O)c2)c(-c2ccncc2)[nH]1.Cl` are 100%, 97% and 43%.
As for `O=C(Nc1ccc2nc3n(c(=O)c2c1)CCCCC3)C(=O)N1CCN(c2ccc(F)cc2)CC1`, the Inhibition in the assay with Plasmodium falciparum [1] stood at 93%; in the assay with Plasmodium falciparum [2], 86%; in the assay with HepG2, 10%.
The corresponding values for `CC(C)[C@@H](NC(=O)NC1CCC(CCN2C3CCC2CC(OC(=O)C(CO)c2ccccc2)C3)CC1)C(O)(c1ccccc1)c1ccccc1` (some centres not stated) are 96%, 56% and 19%.
